# Laboratory results reported in PubChem BioAssay.
# Target: Streptavidin (Streptomyces avidinii) (UniProt P22629)
# Experiment: streptavidin binders on small-molecule microarray, primary screen, artefact control for SMM compound annotation, biophysical, 635/667 nm fluorescence (AID 1147);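 further: signal reflects streptavidin binding to arrayed compounds as a control protein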
# Settings: streptavidin binding, higher = more signal
# Sequence of Streptavidin (Streptomyces avidinii) (P22629 whole entry, looked up): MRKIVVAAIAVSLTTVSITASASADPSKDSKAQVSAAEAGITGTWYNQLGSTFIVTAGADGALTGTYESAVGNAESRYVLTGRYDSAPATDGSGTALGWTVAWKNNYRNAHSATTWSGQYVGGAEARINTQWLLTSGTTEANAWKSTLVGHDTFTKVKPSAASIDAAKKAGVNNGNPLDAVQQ
row,Compound,composite z-score
1,NC(=O)NCC#Cc1ccc2c(c1)[C@]1(C(=O)N2)[C@H](C(=O)NC[C@H](O)c2ccccc2)[C@H]2C(=O)O[C@H](c3ccccc3)[C@H](c3ccccc3)N2[C@@H]1c1ccc(O)cc1,1.34
2,CCOC(=O)C[C@H]1[C@H](OC(=O)c2ccc(-c3ccccc3)cc2)[C@@H](NC(=O)Cc2ccc(OC)cc2)c2cc(OCCCO)ccc2N1C(=O)c1ccc2ccccc2n1,0.8
3,COc1cccc(C(=O)O[C@H]2CC[C@]3(C)C4=C(CCC3C2(C)C)[C@]2(C)CC[C@H]([C@H](C)CCCC(C)C)[C@@]2(C)CC4)c1 (some centres not stated),0.184
4,O=C/C=C/c1ccc2c(c1)OCO2,-0.142
5,O=C1C=CC(=O)[C@@H]2CC(COc3ccccc3)=C3[C@@H](CCc4ccccc4)OB(O)C[C@@H]3[C@H]12,-0.132
6,O=C1O[C@@H](c2ccccc2)[C@@H](c2ccccc2)N2[C@@H](c3ccc(O)cc3)[C@]3(C(=O)Nc4ccc(C#CC5(O)CCCCCC5)cc43)[C@@H](C(=O)N3CCCCCCC3)[C@H]12,3.13

# Test system: not listed separately
# Experiment: small-molecule binders of probe aInhba, primary screen, biochemical, small-molecule microarray, 635/667 nm fluorescence (AID 1148);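 further: score merges 667nm spot fluorescence with signal-to-noise for antibody binding to printed compounds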
# Settings: higher = more signal
row,Compound,composite z-score
1,CC(C)C[C@@H]1NC(=O)[C@H]2C[C@@H](C(=O)NCCCCCCNC(=O)CS)[C@@H](c3cccc(OCCO)c3)N2C1=O,0.0574
2,CC(C)NC(=O)[C@@]1(Cc2ccccc2I)c2ccccc2C(=O)N(Cc2ccccc2)[C@H]1c1ccc(CO)cc1,0.817
3,O=C1O[C@H](c2ccccc2)[C@H](c2ccccc2)N2[C@H]1[C@@H](C(=O)N1CCN(c3ncccn3)CC1)[C@]1(C(=O)Nc3ccccc31)[C@H]2c1ccc(OCCO)cc1,0.0588
4,COc1ccc(CCNC(=O)[C@@]2(Sc3ccc(C)cc3)CC(=O)N(Cc3ccccc3Cl)[C@@H]2c2ccc(CO)cc2I)cc1,0.12
5,CN(C)C(=O)[C@]1(CCC(=O)OC(C)(C)C)N=C(c2ccc(OCCCO)cc2)O[C@@H]1c1ccccc1N=[N+]=[N-],0.105
6,CC(=O)NCCCC[C@@H]1NC(=O)[C@@H]2C[C@H](C(=O)NCCCCN(C)C)[C@H](c3ccc(O)cc3)N2C1=O,-0.23
7,COc1c(C)cc(-c2cc3c(c(-c4ccc(Oc5ccccc5)cc4)n2)[Si](C(C)C)(C(C)C)OC3)cc1C,0.127
8,CC(C)CNC(=O)[C@@]1(c2ccc([N+](=O)[O-])cc2)CC(=O)N(CC23CC4CC(CC(C4)C2)C3)[C@@H]1c1ccc(CO)cc1,-0.0442
9,Cc1ccc(F)cc1S(=O)(=O)N[C@@H]1CCN(Cc2ccc(-c3ccccc3)cc2)C1,-0.128
10,CC(C)(C)OC(=O)CC[C@]1(C(=O)N2CCCCC2)N=C(c2ccc(OCCCO)cc2)O[C@H]1c1ccccc1N=[N+]=[N-],0.813
11,COC(=O)c1ccc(C(O)C2C=CC3C(=O)N(C)C(=O)C3N2NC(=O)OC(C)(C)C)o1 (configuration not stated),-0.128
12,CCCCCCCCCCC(O)C1C=CC2C(=O)N(Cc3ccccc3)C(=O)C2N1n1cnnc1 (configuration not stated),0.437
13,CCOC(=O)C1=CC[C@@H](c2ccccc2)N(S(=O)(=O)c2ccc(C)cc2)[C@H]1C(=O)OCC,0.421
14,CCCNC(=O)[C@@]1(c2ccc([N+](=O)[O-])cc2)CC(=O)N(CC23CC4CC(CC(C4)C2)C3)[C@@H]1c1ccc(CO)cc1,-0.272
15,COCCOC(=O)N1C(=O)[C@@]2(c3ccccc31)[C@H](C(=O)NC[C@H](O)c1ccccc1)[C@H]1C(=O)O[C@H](c3ccccc3)[C@H](c3ccccc3)N1[C@@H]2c1ccc(OCCO)cc1,0.0588
16,CCCCC=C[C@@H](NC(=O)c1ccco1)c1ccccc1,0.194
17,CC(=O)NCCCC[C@@H]1NC(=O)[C@H]2C[C@@H](C(=O)NCCCCCC[N+](C)(C)C)[C@@H](c3cccc(OCCO)c3)N2C1=O,-0.149
18,O=C(CS)NCCCCCCNC(=O)[C@H]1C[C@H]2C(=O)NCC(=O)N2[C@H]1c1ccc(O)cc1,-0.188
19,COC(=O)[C@@]1(Cc2ccc(OC)cc2)[C@H]2c3cc(C(=O)N(C)C)n(Cc4c(OC)[nH]cc(C)c4=O)c3C[C@H]2CN1C(=O)c1ccccc1,0.0882
20,CS(=O)(=O)CCOC(=O)C1=CC(c2ccc(CO)cc2)=CC(C2CC2)N(Cc2cc3c(cc2Br)OCO3)C=C1C(=O)OCCS(C)(=O)=O (configuration not stated),-0.0645
21,C=CCOC(=O)[C@H]1[C@@H]2C(=O)O[C@@H](c3ccccc3)[C@@H](c3ccccc3)N2[C@@H](c2ccc(OCCOC(=O)[C@@H]3C[C@@H]4C(=O)N5CCC[C@H]5C(=O)N4[C@@H]3c3ccc(O)cc3)cc2)[C@]12C(=O)Nc1ccccc12,-0.0963
